Results taken from PMC5540273 (PLoS ONE, 2017).

The molecules below were run on T1, PCTK2. Settings: concentration: 1 μM, replicates: in singlicate; n = 1.
T1 construct: gene CDK17
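Also: KINOMEscan kinase panel screen.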

Row | Structure (SMILES) | %Inh
1 | FC(F)(F)c1ccc(/C=C/c2cncnc2Nc2ccc3[nH]c(Cc4ccccc4)nc3c2)cc1 [GW709199] | 0%
2 | O=C(Nc1cccc(-c2nn3ccccc3c2-c2ccnc(Nc3cccc(F)c3)n2)c1)c1c(F)ccc(F)c1Cl [GSK357952] | 0%
3 | O=C(Nc1ccccc1F)NC1CCN(c2ccnc(Nc3ccc(F)cc3)n2)CC1 [GSK1379800] | 0%
4 | Cc1occc1-c1ncc(OC[C@@H](N)Cc2c[nH]c3ccccc23)cc1-c1ccc2[nH]nc(C)c2c1.O=C(O)C(F)(F)F [GSK682037] | 0%
5 | C[C@@H]1CC[C@@H](C(=O)Nc2ccccc2)CN1c1cc(-c2ccc3c(N)n[nH]c3c2)nc(N)n1 [GSK2286062] | 13%
6 | Cl.NC(=O)c1cccc(Nc2nccc(Nc3ccc(Oc4c(Cl)cccc4Cl)c(Cl)c3)n2)c1 [GW659009] | 0%
7 | Cc1ccc(C(=O)Nc2ccc(Nc3ccnc4cc(-c5nccs5)ccc34)cc2O)cc1.Cl [GW494702] | 0%
8 | CNC(=O)c1ccccc1Nc1nc(Nc2ccc(N3CCOCC3)cc2)ncc1Cl.Cl [GSK1576028] | 43%
9 | COc1cc(Nc2nccc(-c3c(-c4cccc(NC(=O)c5c(F)cccc5F)c4)nn4ccccc34)n2)cc(OC)c1OC [GSK323521] | 8%
10 | Nc1ncnc2c1nc(-c1ccccc1)n2-c1ccccc1 [SKF-97293] | 0%
11 | Fc1ccc(-c2ncn(C3CCNCC3)c2-c2ccnc(Oc3ccc(-c4ccccc4)cc3)n2)cc1 [SB-245391] | 1%
12 | Cl.Cl.NCC(NCc1ccc(-c2ccnc3[nH]ccc23)s1)c1ccccc1 (centres unmarked) [GSK1321565] | 0%
13 | CC(=O)N1CCN(c2ccc(Nc3nccc(-c4sc(C(C)C)nc4-c4cccc(NS(=O)(=O)c5cccc(Cl)c5)c4)n3)cn2)CC1 [GSK1660437] | 99.9%
14 | COc1ccc(Nc2nccc(N3CCC(NC(=O)Nc4cccc(OC)c4)C3)n2)cc1 (centres unmarked) [GSK1379742] | 0%
15 | Cl.Cl.NCC(NC(=O)c1cc(-c2ccccc2)c(-c2ccnc3[nH]ccc23)s1)c1ccccc1 (centres unmarked) [GSK1321561] | 0%
16 | O=C(Nc1n[nH]c2cc(-c3ccoc3)ccc12)C1CC1 [SB-738481] | 51%

Row | Structure (SMILES) | %Inh
17 | Cl.c1ccc(-c2ccc3c(Nc4ccc5[nH]ccc5c4)ccnc3c2)nc1 [GW440138] | 6%
18 | COc1cc(Nc2nccc(-c3c(-c4cccc(NC(=O)c5c(F)cccc5F)c4)nn4ncccc34)n2)cc(OC)c1OC [GSK327238] | 0%
19 | CCCCc1nn2ncccc2c1-c1ccnc(Nc2ccc(N3CCN(C)CC3)cc2)n1 [GW684941] | 37%
20 | Nc1ncc(-c2ccc3nccc(-c4ccncc4)c3c2)cc1S(=O)(=O)N1CCOCC1 [GSK1627798] | 21%
21 | Cc1ccc(S(=O)(=O)Nc2ccc(Nc3nccc(Nc4cccc5[nH]ncc45)n3)cc2)cc1 [GSK581271] | 0%
22 | COc1ccc(Nc2nccc(NCCNC(=O)c3cc4ccccc4s3)n2)cc1 [GSK1379896] | 0%
23 | NCCCC(NC(=O)c1cc(Br)c(-c2ccnc3[nH]ccc23)s1)c1ccccc1.O=C(O)C(F)(F)F.O=C(O)C(F)(F)F (centres unmarked) [GSK1287544] | 0%
24 | CC(C)c1nc(-c2cccc(NS(=O)(=O)c3c(F)cccc3F)c2F)c(-c2ccnc(Nc3ccc(N4CCOCC4)nc3)n2)s1 [GSK2008607] | 100%
25 | O=C(NC1CCN(c2ccnc(Nc3ccc(F)cc3)n2)C1)c1cc2ccccc2s1 (centres unmarked) [GSK1379716] | 11%
26 | Nc1ncc(-c2cccnc2)c2scc(-c3ccc4c(c3)CCN4C(=O)Cc3ccccc3)c12 [GSK683281] | 8%
27 | CC(C)(C)c1ccc2nccc(Nc3cccc(O)c3)c2c1 [GW856795] | 0%
28 | COc1cccc(C2=C(Nc3ccc(Cl)c(C(=O)O)c3)C(=O)NC2=O)c1 [SB-390769] | 0%
29 | Cc1ccc(F)c(C(=O)Nc2cccc(-c3nn4ccccc4c3-c3ccnc(Nc4cccc(F)c4)n3)c2)c1F [GSK361061] | 0%
30 | O=C(Nc1n[nH]c2nc(-c3ccc(O)cc3)ccc12)C1CC1 [SB-710363] | 56%
31 | c1ccc(-c2n[nH]cc2Nc2ccnc3ccccc23)nc1 [GW694077] | 0%
32 | CCn1c(-c2nonc2N)nc2c(C#CC(C)(C)O)ncc(OCCCCN)c21.O=C(O)C(F)(F)F.O=C(O)C(F)(F)F [GSK507274] | 0%
